Experimental data reported in PubChem BioAssay AID1159580 (chemical genetic matrix, 2015).
Where “and” joins values, the source holds several entries; their conditions need not be identical. Identical values can stand only once. The whole screen tested about 5,500 compounds, of which about 2,000 (36%) were called active. Roughly 18% stayed inconclusive and do not appear here. Rule as the data show it: active = normalized growth mostly below about 0.91 (no sharp cut-off); inconclusive = no clear call, values can overlap the other calls; inactive = mostly above about 0.92. The list shows a part of the results.

Assay: chemical genetic growth profiling, strain panel (AID 1159580);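 also: tested at 20 µM; growth read once vehicle control cultures reached saturation at 30 °C; 1 = growth at the plate median or of vehicle wells; lower values mean less growth of the strain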
Conditions: S. cerevisiae deletion strains, growth OD

Measured: normalized growth

Nc1ccc(S(=O)(=O)Nc2ccc(Cl)nn2)cc1
inactive: locus YAL013W, strain DEP1, stronger effect = lower value 1.01 | locus YAL021C, strain ccr4, stronger effect = lower value 0.982 | locus YAL026C, strain drs2, stronger effect = lower value 0.996 | locus YAL030W, strain snc1, stronger effect = lower value 0.985 | locus YBL061C, strain skt5, stronger effect = lower value 0.984 | locus YBR009C, strain hhf1, stronger effect = lower value 0.994 | locus YBR021W, strain FUR4, stronger effect = lower value 0.977 | locus YBR023C, strain chs3, stronger effect = lower value 0.984 | locus YBR171W, strain sec66, stronger effect = lower value 0.976 | locus YBR229C, strain ROT2, stronger effect = lower value 0.995 | locus YBR231C, strain swc5, stronger effect = lower value 0.995 | locus YBR279W, strain paf1, stronger effect = lower value 0.998 | locus YCL011C, strain gbp2, stronger effect = lower value 0.987 | locus YCL016C, strain dcc1, stronger effect = lower value 0.971 | locus YCL029C, strain bik1, stronger effect = lower value 0.996 | locus YCL061C, strain MRC1, stronger effect = lower value 0.984 | locus YCL069W, strain vba3, stronger effect = lower value 0.993 | locus YCR088W, strain abp1, stronger effect = lower value 0.987 | locus YDL005C, strain med2, stronger effect = lower value 0.996 | locus YDL035C, strain GPR1, stronger effect = lower value 1.02 | locus YDL040C, strain nat1, stronger effect = lower value 0.992 | locus YDL074C, strain BRE1, stronger effect = lower value 0.978 | locus YDL101C, strain DUN1, stronger effect = lower value 1.01 | locus YDL134C, strain PPH21, stronger effect = lower value 1.01 | locus YDL185W, strain tfp1, stronger effect = lower value 1.01 | locus YDL192W, strain arf1, stronger effect = lower value 1.01 | locus YDR001C, strain nth1, stronger effect = lower value 0.987 | locus YDR069C, strain doa4, stronger effect = lower value 0.999 | locus YDR101C, strain arx1, stronger effect = lower value 0.961 | locus YDR137W, strain rgp1, stronger effect = lower value 0.996 | locus YDR150W, strain NUM1, stronger effect = lower value 0.999 | locus YDR159W, strain sac3, stronger effect = lower value 1.02 | locus YDR162C, strain NBP2, stronger effect = lower value 1.02 | locus YDR195W, strain ref2 0.968 | locus YDR297W, strain sur2, stronger effect = lower value 0.993 | locus YDR318W, strain mcm21, stronger effect = lower value 1 | locus YDR334W, strain swr1, stronger effect = lower value 0.984 | locus YDR335W, strain msn5, stronger effect = lower value 0.994 | locus YDR388W, stronger effect = lower value 1.01 | locus YDR392W, strain spt3, stronger effect = lower value 0.929 | locus YDR502C, strain sam2, stronger effect = lower value 1 | locus YEL003W, strain gim4, stronger effect = lower value 1 | locus YEL037C, strain rad23, stronger effect = lower value 0.991 | locus YEL061C, strain CIN8 (second series), stronger effect = lower value 0.992 | locus YEL061C, strain CIN8, stronger effect = lower value 1 | locus YER015W, strain faa2, stronger effect = lower value 0.973 | locus YER016W, strain bim1, stronger effect = lower value 1 | locus YER110C, stronger effect = lower value 1.01 | locus YER111C, strain swi4, stronger effect = lower value 0.986 | locus YER155C, strain BEM2 (second series), stronger effect = lower value 1 | locus YER155C, strain BEM2, stronger effect = lower value 0.998 | locus YER167W, strain BCK2, stronger effect = lower value 1.01 | locus YFR010W, strain ubp6, stronger effect = lower value 0.99 | locus YGL078C, strain dbp3, stronger effect = lower value 1 | locus YGL086W, strain mad1, stronger effect = lower value 0.988 | locus YGL167C, strain pmr1, stronger effect = lower value 0.983 | locus YGL173C, strain kem1, stronger effect = lower value 0.99 | locus YGL227W, strain vid30, stronger effect = lower value 0.979 | locus YGL240W, strain doc1, stronger effect = lower value 0.992 | locus YGL248W, strain PDE1, stronger effect = lower value 0.999 | locus YGL253W, strain hxk2, stronger effect = lower value 1 | locus YGR135W, strain pre9, stronger effect = lower value 1.06 | locus YGR252W, strain gcn5, stronger effect = lower value 1.04 | locus YHR013C, strain ard1, stronger effect = lower value 0.965 | locus YHR027C, strain rpn1, stronger effect = lower value 0.995 | locus YHR030C, strain SLT2, stronger effect = lower value 1 and 0.995 | locus YHR079C, strain IRE1 (second series), stronger effect = lower value 1.01 | locus YHR079C, strain IRE1, stronger effect = lower value 0.989 | locus YHR094C, strain hxt1, stronger effect = lower value 1.01 | locus YHR129C, strain ARP1, stronger effect = lower value 1.01 | locus YHR142W, strain chs7, stronger effect = lower value 0.994 | locus YHR200W, strain rpn10, stronger effect = lower value 1 | locus YIL066C, strain RNR3, stronger effect = lower value 0.992 | locus YIL073C, strain SPO22, stronger effect = lower value 1.07 | locus YIL125W, strain kgd1, stronger effect = lower value 0.994 | locus YIR030C, strain dcg1, stronger effect = lower value 1.01 | locus YJL092W, strain hpr5, stronger effect = lower value 0.983 | locus YJL095W, strain BCK1 (second series), stronger effect = lower value 0.988 | locus YJL095W, strain BCK1, stronger effect = lower value 1.01 and 0.984 | locus YJL115W, strain asf1, stronger effect = lower value 0.991 | locus YJL129C, strain trk1, stronger effect = lower value 1.01 | locus YJL134W, strain LCB3, stronger effect = lower value 1.01 | locus YJL154C, strain vps35, stronger effect = lower value 0.986 | locus YJL164C, strain tpk1, stronger effect = lower value 0.985 | locus YJL166W, strain qcr8, stronger effect = lower value 0.984 | locus YJL168C, strain set2, stronger effect = lower value 1 | locus YJL187C, strain SWE1 (second series), stronger effect = lower value 0.992 | locus YJL187C, strain SWE1, stronger effect = lower value 0.986
